Measured values taken from PubChem BioAssay (Tox21).
Results filed as inconclusive are left out. A call without a number means that no potency is given here. Active and inactive are the calls of the source. Unless noted, the call rests on the fitted dose curve; in most records, active means well fitted curve in the direction sought with a large enough effect in the repeat runs; inconclusive means weak or mixed curves; inactive means no such curve, though single readings can be large; an effect the other way counts as inactive or inconclusive.

Assays:
[1] = molecular target: Acetylcholinesterase (Homo sapiens) (UniProt P22303); assay: Acetylcholinesterase (AChE) small molecule antagonists: enzyme-based qHTS assay (AID 1347397; calls by dose curve; further: nearly all actives have a fitted effect of over 55% in size); details: Potency: AChE enzyme activity inhibition
Method in brief: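 Recombinant human AChE (50 mU/mL) preincubated with compound 30 min at room temperature; acetylthiocholine plus DTNB then added, and thiocholine formation read colorimetrically after 10 min at room temperature. DMSO served as vehicle control.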

[2] = molecular target: Acetylcholinesterase (Homo sapiens) (UniProt P22303); assay: Acetylcholinesterase (AChE) small molecule antagonists: fluorescence cell-based qHTS assay (AID 1347398; calls by dose curve; further: nearly all actives have a fitted effect of over 50% in size); details: Potency: AChE activity
Method in brief: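 SH-SY5Y cells (2000/well), attached overnight, incubated with compound 30 min at 37 C. Acetylthiocholine plus Thiolite Green then added for 40 min at room temperature. Thiocholine fluorescence (Ex/Em 490/520 nm) reports cellular AChE activity.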

[3] = molecular target: Acetylcholinesterase (Homo sapiens) (UniProt P22303); assay: Acetylcholinesterase (AChE) small molecule antagonists: enzyme-based qHTS assay with human liver microsomes (AID 1347399; calls by dose curve; further: nearly all actives have a fitted effect of over 60% in size); details: Potency: qHTS inhibition
Method in brief: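 Recombinant human AChE (50 mU/mL in the enzyme mix) and human liver microsomes (0.25 mg/mL final) were preincubated with compound and NADPH (0.25 mg/mL final) for 30 min at 37 C. Acetylthiocholine/DTNB was then added; thiocholine was read colorimetrically after 10 min at room temperature.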

[4] = molecular target: Cytochrome P450 2C19 (Homo sapiens) (UniProt P33261); assay: Cytochrome P450 Family 2 Subfamily C Member 19 (CYP2C19) small molecule antagonists: luciferase reporter qHTS assay (AID 1671197); further: nearly all actives have a fitted effect of over 65% in size
Method in brief: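 CYP2C19 P450-Glo, 1536-well qHTS. Cpd + enzyme/proluciferin substrate 10 min RT; + NADPH regen, 37C 1 h; stop with luciferin detection reagent, 20 min RT, luminescence (RLU). Pos ctrl ketoconazole.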

[5] = molecular target: Cytochrome P450 1A2 (Homo sapiens) (UniProt P05177); assay: Cytochrome P450 Family 1 Subfamily A Member 2 (CYP1A2) small molecule antagonists: luciferase reporter qHTS assay (AID 1671199); further: nearly all actives have a fitted effect of over 50% in size
Method in brief: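 Human CYP1A2 activity measured with a P450-Glo proluciferin substrate; compounds in DMSO preincubated 10 min at room temperature with enzyme-substrate mix, then NADPH regeneration system added for 1 h. Luciferin detection reagent, 20 min, luminescence read.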

[6] = molecular target: Voltage-gated inwardly rectifying potassium channel KCNH2 (Homo sapiens) (UniProt Q12809); assay: Human Ether-a-go-go-Related Gene (hERG) channel small molecule antagonists: fluorescence cell-based qHTS assay (AID 1671200); further: nearly all actives have a fitted effect of over 50% in size
Method in brief: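 Measured: Tl+ flux via fluorescence (480/540 nm) in hERG-expressing U2OS cells after 1 h dye loading at room temperature.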

[7] = molecular target: Cytochrome P450 3A4 (Homo sapiens) (UniProt P08684); assay: Cytochrome P450 Family 3 Subfamily A Member 4 (CYP3A4) small molecule antagonists: luciferase reporter qHTS assay (AID 1671201); further: nearly all actives have a fitted effect of over 50% in size
Method in brief: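 Setup: enzyme-substrate mix, compound pin transfer, 10 min RT. Reaction: NADPH regeneration solution, 1 h RT. Readout: detection reagent stops turnover, luminescence measured after 20 min, expressed in relative luminescence units.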

[8] = molecular target: Cytochrome P450 2C9 (Homo sapiens) (UniProt P11712); assay: Cytochrome P450 Family 2 Subfamily C Member 9 (CYP2C9) small molecule antagonists: luciferase reporter qHTS assay (AID 1671198); further: nearly all actives have a fitted effect of over 50% in size
Method in brief: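 P450-Glo proluciferin substrate with CYP2C9 enzyme; 10 min RT preincubation, then NADPH regeneration 1 h at 37C; luciferin detection reagent 20 min RT, luminescence in relative luminescence units.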

[9] = molecular target: Cytochrome P450 2D6 (Homo sapiens) (UniProt P10635); assay: Cytochrome P450 Family 2 Subfamily D Member 6 (CYP2D6) small molecule antagonists: luciferase reporter qHTS assay (AID 1671196); further: nearly all actives have a fitted effect of over 50% in size
Method in brief: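 CYP2D6 enzyme–substrate mix was held with compound for 10 min at room temperature, then NADPH regeneration solution was added and the reaction ran 1 h at room temperature. Luciferin product was detected by luminescence after 20 min with detection reagent.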
Potency means the concentration at half of the fitted maximal effect.

Sequence of Acetylcholinesterase (Homo sapiens) (P22303 whole entry, looked up): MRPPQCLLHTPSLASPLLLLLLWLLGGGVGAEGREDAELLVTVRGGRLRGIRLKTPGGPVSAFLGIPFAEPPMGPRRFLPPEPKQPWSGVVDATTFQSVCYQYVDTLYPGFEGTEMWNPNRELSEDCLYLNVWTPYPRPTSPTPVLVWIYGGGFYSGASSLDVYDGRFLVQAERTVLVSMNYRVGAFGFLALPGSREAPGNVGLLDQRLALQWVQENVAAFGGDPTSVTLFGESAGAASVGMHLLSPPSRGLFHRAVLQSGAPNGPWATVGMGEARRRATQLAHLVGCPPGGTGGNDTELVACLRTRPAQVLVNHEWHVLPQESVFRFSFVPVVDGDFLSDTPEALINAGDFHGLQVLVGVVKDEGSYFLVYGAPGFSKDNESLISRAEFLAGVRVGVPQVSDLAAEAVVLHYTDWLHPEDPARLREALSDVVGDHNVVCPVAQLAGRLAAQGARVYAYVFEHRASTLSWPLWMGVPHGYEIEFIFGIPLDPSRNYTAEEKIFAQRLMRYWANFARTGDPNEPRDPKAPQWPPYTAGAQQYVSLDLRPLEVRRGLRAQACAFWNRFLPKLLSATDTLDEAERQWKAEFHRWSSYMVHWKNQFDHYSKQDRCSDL
Sequence of Cytochrome P450 3A4 (Homo sapiens) (P08684 whole entry, looked up): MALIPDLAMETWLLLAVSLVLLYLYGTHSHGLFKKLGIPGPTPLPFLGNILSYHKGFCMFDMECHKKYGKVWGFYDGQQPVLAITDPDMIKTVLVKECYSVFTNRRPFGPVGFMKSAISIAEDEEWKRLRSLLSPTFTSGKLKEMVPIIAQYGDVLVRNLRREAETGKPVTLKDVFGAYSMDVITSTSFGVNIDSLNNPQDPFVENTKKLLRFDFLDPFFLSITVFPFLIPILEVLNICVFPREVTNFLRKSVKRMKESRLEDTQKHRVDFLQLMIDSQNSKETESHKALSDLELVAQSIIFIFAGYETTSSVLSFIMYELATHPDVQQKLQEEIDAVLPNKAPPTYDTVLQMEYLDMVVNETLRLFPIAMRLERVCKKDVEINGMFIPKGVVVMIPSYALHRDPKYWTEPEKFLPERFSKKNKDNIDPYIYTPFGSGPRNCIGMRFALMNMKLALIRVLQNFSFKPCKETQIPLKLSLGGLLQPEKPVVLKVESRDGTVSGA
Sequence of Voltage-gated inwardly rectifying potassium channel KCNH2 (Homo sapiens) (Q12809 whole entry, looked up): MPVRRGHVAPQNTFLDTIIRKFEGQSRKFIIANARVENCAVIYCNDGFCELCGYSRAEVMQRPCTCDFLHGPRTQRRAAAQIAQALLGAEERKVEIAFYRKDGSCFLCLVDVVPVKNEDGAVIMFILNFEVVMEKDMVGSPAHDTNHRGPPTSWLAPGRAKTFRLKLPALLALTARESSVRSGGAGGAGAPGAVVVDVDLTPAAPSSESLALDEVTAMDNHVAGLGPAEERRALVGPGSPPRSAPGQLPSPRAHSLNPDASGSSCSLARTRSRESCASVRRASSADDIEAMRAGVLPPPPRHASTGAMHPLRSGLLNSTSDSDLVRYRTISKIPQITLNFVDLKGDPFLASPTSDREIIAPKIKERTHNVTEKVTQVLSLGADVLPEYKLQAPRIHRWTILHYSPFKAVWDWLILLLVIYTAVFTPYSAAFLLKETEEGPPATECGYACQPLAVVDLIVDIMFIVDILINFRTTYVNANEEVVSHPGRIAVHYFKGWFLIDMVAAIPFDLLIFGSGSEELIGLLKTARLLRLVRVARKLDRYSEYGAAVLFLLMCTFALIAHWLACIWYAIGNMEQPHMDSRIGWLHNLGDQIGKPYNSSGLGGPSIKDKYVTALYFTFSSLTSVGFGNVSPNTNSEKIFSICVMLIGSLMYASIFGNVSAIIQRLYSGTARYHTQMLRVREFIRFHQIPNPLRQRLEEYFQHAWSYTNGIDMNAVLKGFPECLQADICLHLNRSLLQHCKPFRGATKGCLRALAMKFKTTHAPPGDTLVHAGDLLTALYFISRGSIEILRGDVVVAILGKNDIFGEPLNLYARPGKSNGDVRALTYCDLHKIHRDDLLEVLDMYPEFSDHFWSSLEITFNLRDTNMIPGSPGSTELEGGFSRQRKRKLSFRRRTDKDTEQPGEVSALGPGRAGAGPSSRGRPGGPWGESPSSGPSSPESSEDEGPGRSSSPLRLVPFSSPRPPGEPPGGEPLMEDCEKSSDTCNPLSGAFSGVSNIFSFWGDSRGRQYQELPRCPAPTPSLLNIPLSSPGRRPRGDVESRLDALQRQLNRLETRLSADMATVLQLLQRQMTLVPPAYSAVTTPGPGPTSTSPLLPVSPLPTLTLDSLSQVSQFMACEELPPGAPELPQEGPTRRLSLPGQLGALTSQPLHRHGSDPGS
Sequence of Cytochrome P450 1A2 (Homo sapiens) (P05177 whole entry, looked up): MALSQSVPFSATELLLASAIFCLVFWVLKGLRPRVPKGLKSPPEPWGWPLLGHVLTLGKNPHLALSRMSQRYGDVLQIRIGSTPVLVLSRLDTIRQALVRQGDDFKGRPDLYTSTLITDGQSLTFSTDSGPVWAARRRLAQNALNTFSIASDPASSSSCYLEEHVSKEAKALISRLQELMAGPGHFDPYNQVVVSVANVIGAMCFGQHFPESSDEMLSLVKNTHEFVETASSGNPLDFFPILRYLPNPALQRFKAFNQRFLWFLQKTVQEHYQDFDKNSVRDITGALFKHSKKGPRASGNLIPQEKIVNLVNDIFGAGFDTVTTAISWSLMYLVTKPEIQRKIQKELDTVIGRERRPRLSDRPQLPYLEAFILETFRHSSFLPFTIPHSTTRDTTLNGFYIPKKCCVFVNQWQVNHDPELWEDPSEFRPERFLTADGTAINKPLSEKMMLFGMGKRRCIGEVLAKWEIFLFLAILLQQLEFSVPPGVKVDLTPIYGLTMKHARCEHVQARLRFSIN
Sequence of Cytochrome P450 2C19 (Homo sapiens) (P33261 whole entry, looked up): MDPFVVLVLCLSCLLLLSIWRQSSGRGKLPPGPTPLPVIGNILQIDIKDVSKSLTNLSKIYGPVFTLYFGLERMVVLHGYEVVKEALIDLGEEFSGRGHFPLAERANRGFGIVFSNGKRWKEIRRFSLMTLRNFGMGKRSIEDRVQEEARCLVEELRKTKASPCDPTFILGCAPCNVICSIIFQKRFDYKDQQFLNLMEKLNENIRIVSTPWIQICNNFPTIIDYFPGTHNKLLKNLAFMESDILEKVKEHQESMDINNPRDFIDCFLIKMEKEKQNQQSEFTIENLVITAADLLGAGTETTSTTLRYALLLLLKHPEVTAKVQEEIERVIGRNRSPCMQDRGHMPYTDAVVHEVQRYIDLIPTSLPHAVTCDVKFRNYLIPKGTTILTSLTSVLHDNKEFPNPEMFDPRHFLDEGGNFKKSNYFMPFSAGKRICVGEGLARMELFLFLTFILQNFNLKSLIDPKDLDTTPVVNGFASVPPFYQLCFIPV
Sequence of Cytochrome P450 2D6 (Homo sapiens) (P10635 whole entry, looked up): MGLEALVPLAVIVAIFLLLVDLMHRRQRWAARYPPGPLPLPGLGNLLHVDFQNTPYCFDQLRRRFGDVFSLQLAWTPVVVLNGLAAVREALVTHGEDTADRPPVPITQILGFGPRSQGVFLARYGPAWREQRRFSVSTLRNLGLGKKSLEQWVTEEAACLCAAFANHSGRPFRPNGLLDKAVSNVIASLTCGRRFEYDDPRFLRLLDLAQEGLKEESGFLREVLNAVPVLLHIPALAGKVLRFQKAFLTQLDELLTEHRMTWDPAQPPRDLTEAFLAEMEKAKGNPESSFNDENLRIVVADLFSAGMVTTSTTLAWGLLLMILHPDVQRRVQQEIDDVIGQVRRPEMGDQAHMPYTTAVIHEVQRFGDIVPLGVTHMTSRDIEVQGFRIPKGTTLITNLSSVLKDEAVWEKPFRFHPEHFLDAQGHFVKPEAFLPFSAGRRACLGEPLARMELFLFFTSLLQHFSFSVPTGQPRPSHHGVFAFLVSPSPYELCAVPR
Sequence of Cytochrome P450 2C9 (Homo sapiens) (P11712 whole entry, looked up): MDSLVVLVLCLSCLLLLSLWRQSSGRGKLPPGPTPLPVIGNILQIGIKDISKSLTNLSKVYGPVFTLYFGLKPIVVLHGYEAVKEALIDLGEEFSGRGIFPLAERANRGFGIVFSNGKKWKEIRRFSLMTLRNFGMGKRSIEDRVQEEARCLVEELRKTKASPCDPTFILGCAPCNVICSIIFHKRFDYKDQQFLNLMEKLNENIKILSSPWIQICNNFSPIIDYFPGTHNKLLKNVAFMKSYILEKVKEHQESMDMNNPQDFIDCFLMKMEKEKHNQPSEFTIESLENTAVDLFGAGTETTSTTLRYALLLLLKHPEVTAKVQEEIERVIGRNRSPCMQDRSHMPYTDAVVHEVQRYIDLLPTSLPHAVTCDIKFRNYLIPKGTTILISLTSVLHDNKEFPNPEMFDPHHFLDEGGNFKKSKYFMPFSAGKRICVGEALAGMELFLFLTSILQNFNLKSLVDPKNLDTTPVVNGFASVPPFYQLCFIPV

SMILES	Potency [1]	Potency [2]	Potency [3]	Potency [4]	Potency [5]	Potency [6]	Potency [7]	Potency [8]	Potency [9]
CC1(C)CON(Cc2ccccc2Cl)C1=O	inactive	inactive	inactive	10 µM (active)	31.7 µM (active)	inactive	inactive	–	–
Cc1cc(C)nc(Nc2ccccc2)n1	inactive	inactive	inactive	79.6 µM (active)	6.33 µM (active)	inactive	inactive	–	–
Cc1coc2c1CCC(C)C2 (centres undefined)	inactive	inactive	inactive	73.4 µM (active)	–	inactive	29.2 µM (active)	–	–
CCCCOP(=O)(O)OCCCC	inactive	inactive	inactive	56.4 µM (active)	inactive	–	inactive	–	–
COC(=O)c1c(C(F)F)nc(C(F)(F)F)c(C2=NCCS2)c1CC(C)C	inactive	inactive	inactive	5.03 µM (active)	0.356 µM (active)	–	2 µM (active)	35.6 µM (active)	–
CNC(=O)Oc1ccc(N(C)C)c(C)c1	6.33 µM (active)	2.24 µM (active)	39.9 µM (active)	inactive	11.2 µM (active)	–	inactive	–	–
N#CCNCC#N	inactive	inactive	inactive	inactive	–	inactive	inactive	inactive	–
CCOC(=O)NC(=S)Nc1ccccc1NC(=S)NC(=O)OCC	inactive	inactive	inactive	5.03 µM (active)	31.7 µM (active)	inactive	25.2 µM (active)	–	–
C=CC1CC=CCC1 (centres undefined)	inactive	inactive	inactive	inactive	–	–	inactive	–	–
CSc1nc(N=[N+]=[N-])nc(NC(C)C)n1	inactive	inactive	inactive	71 µM (active)	28.3 µM (active)	inactive	inactive	79.6 µM (active)	–
CC(C)CP(=S)(S)CC(C)C	inactive	inactive	inactive	56.4 µM (active)	inactive	inactive	35.6 µM (active)	31.7 µM (active)	–
CCC(Cl)[N+](=O)[O-] (centres undefined)	inactive	inactive	inactive	inactive	–	inactive	inactive	inactive	–
Cc1ccccc1CO[C@@H]1C[C@@]2(C(C)C)CC[C@]1(C)O2	inactive	inactive	inactive	5.64 µM (active)	20 µM (active)	inactive	3.99 µM (active)	–	–
CC(C)COP(=O)(OCC(C)C)OCC(C)C	inactive	inactive	inactive	inactive	–	inactive	inactive	inactive	–
OCCBr	inactive	inactive	inactive	inactive	–	inactive	inactive	inactive	–
CCCCCCI	inactive	inactive	inactive	inactive	inactive	inactive	inactive	inactive	–
O=C(Nc1ccccc1)N(Cc1ccc(Cl)cc1)C1CCCC1	inactive	inactive	inactive	7.1 µM (active)	15.9 µM (active)	38.9 µM (active)	11.2 µM (active)	15.9 µM (active)	–
CN1CCC(N(Cc2ccccc2)c2ccccc2)CC1	inactive	inactive	inactive	inactive	inactive	5.35 µM (active)	inactive	inactive	–
CC(C)(C)C(=O)C(Oc1ccc(Cl)cc1)n1cncn1 (centres undefined)	inactive	inactive	inactive	3.17 µM (active)	35.5 µM (active)	inactive	0.399 µM (active)	–	–
Nc1cnn(-c2ccccc2)c(=O)c1Cl	inactive	inactive	inactive	inactive	inactive	inactive	inactive	–	–
CCCCN(CCCCO)N=O	inactive	inactive	inactive	inactive	inactive	–	–	–	–
CCOP(=O)(OCC)OP(=O)(OCC)OCC	inactive	inactive	inactive	–	inactive	inactive	inactive	inactive	–
CC1(C)COP(Oc2ccccc2)OC1	inactive	inactive	inactive	inactive	–	inactive	inactive	inactive	–
CC(C)(C)OC(=O)c1ncn2c1[C@@H]1CCCN1C(=O)c1c(Br)cccc1-2	inactive	inactive	inactive	inactive	inactive	inactive	–	–	–

SMILES	Potency [1]	Potency [2]	Potency [3]	Potency [4]	Potency [5]	Potency [6]	Potency [7]	Potency [8]	Potency [9]
OC(c1ccc(F)cc1)(c1cncnc1)c1ccccc1Cl (centres undefined)	inactive	inactive	inactive	3.99 µM (active)	–	inactive	0.356 µM (active)	–	–
COc1cccc2c1cc([N+](=O)[O-])c1c(C(=O)O)cc3c(c12)OCO3	inactive	inactive	inactive	79.6 µM (active)	39.9 µM (active)	inactive	22.4 µM (active)	28.3 µM (active)	–
COc1cc(OC)nc(Sc2cccc(Cl)c2C(=O)O)n1	inactive	inactive	inactive	inactive	inactive	inactive	inactive	–	–
COP(=S)(OC)Oc1ccc(S(N)(=O)=O)cc1	inactive	inactive	inactive	1.38 µM (active)	–	inactive	–	3.47 µM (active)	–
CC(=O)Nc1cc([As](=O)(O)O)ccc1O	inactive	inactive	inactive	inactive	inactive	inactive	inactive	–	–
Cc1ncsc1CCCl	inactive	inactive	inactive	inactive	inactive	inactive	inactive	–	–
CCN(Cc1ccc(Cl)nc1)/C(=C/[N+](=O)[O-])NC	inactive	–	inactive	–	–	inactive	inactive	inactive	–
C#C[C@]1(O)C=C[C@H]2[C@@H]3CCC4=CC(=O)CC[C@@H]4[C@H]3CC[C@@]21CC	inactive	–	inactive	2.75 µM (active)	inactive	–	–	4.9 µM (active)	–
CCN(CC)C(C)C(=O)c1ccccc1 (centres undefined)	–	inactive	inactive	inactive	inactive	inactive	inactive	inactive	19.5 µM (active)
BrCCCCCCBr	inactive	–	inactive	25.2 µM (active)	63.3 µM (active)	inactive	inactive	–	–
CN(N=O)C(N)=O	–	inactive	inactive	inactive	inactive	inactive	inactive	inactive	inactive
CCSC(=O)N(CC)C1CCCCC1	inactive	inactive	inactive	–	inactive	inactive	inactive	–	–
CCC1(c2ccccc2)C(=O)N=C(O)NC1=O (centres undefined)	inactive	inactive	inactive	–	inactive	inactive	inactive	61.6 µM (active)	–
CCOc1nc(C(Cl)(Cl)Cl)ns1	inactive	–	inactive	inactive	–	inactive	inactive	–	–
CN1C[C@@H](NS(=O)(=O)N(C)C)C[C@@H]2c3cccc4c3c(cn4C)C[C@H]21	inactive	–	inactive	inactive	inactive	inactive	inactive	inactive	–
CCOP(=S)(OCC)SCSc1ccc(Cl)cc1	–	inactive	inactive	0.502 µM (active)	8.94 µM (active)	inactive	–	1 µM (active)	11.2 µM (active)
CNC(=O)O/N=C(\C)SC	2.83 µM (active)	1.26 µM (active)	17.8 µM (active)	–	inactive	inactive	inactive	inactive	–
Fc1cc(Br)ccc1CBr	inactive	–	inactive	–	–	inactive	inactive	inactive	inactive
CCC#N	inactive	inactive	inactive	–	–	–	inactive	–	–
O=C(O)c1ccc2[nH]cc(CCCCN3CC=C(c4ccccc4)CC3)c2c1	–	inactive	inactive	inactive	inactive	inactive	inactive	inactive	12.3 µM (active)
O=C(NCO)NCO	–	inactive	inactive	inactive	inactive	–	inactive	inactive	inactive
COC(=O)c1ccccc1S(=O)(=O)NC(=O)N(C)c1nc(C)nc(OC)n1	inactive	inactive	inactive	–	inactive	–	inactive	inactive	–
CC1=NNC(=O)N(/N=C/c2cccnc2)C1	inactive	inactive	inactive	–	35.6 µM (active)	–	inactive	–	–
COC(=O)C(c1ccccc1)C1CCCCN1 (centres undefined)	inactive	inactive	inactive	–	inactive	inactive	inactive	–	–
